Results with a measured potency or affinity are listed apart.

The test system of this assay is Cryptococcus neoformans. The settings on record: Concentration 32 ug.mL-1; ASSAY_TEST Inhibition of Fungal Growth; detection method Resazurin; Absorption (OD600-OD570); plate type 384well; NBS; CORNING #3640.
Turning to `Cc1ccc(-c2ccc3nn(CC(=O)N4CCN(c5ccccc5)CC4)c(=O)n3n2)cc1C`, the Inhibition was -5.58%.

Take `CC(C)CCn1c(=O)c2sccc2n2c(=O)n(Cc3c(F)cccc3Cl)nc12`: the Inhibition is -27.55%.

With `CC(C)c1ccc(N(Cc2ccccc2)S(=O)(=O)c2cccn3cnnc23)cc1`, the Inhibition is on record as -11.77%.

For `O=C(Cn1nc2nc(Nc3ccc(F)cc3)ccn2c1=O)NCc1ccc(F)cc1Cl`, the Inhibition was -8.71%.

In the case of `CCOc1ccc(-n2ccn3c(SCC(=O)Nc4ccc(F)cc4F)nnc3c2=O)cc1`, the Inhibition is listed as -5.09%.

As for `COc1cccc(-n2ccn3c(SCC(=O)c4cccc(Cl)c4)nnc3c2=O)c1`, the Inhibition is on record as -6.56%.

Take `O=C(Cn1nc2c(Sc3ccccc3)nccn2c1=O)Nc1cc(F)ccc1F`: the Inhibition is reported as -12.37%.

`O=c1c2sccc2n2c(=O)n(Cc3cccc(Br)c3)nc2n1Cc1cccs1`: the Inhibition was -21.53%.

Consider `CCCCNC(=O)Cn1nc2n(Cc3ccco3)c(=O)c3sccc3n2c1=O`, for which the Inhibition was -11.54%.

With `O=C(CSc1nnc2c(=O)n(-c3ccc(Br)cc3)ccn12)Nc1ccc(F)cc1`, the Inhibition was -11.61%.

As for `COc1ccc(-c2cc3c4nn(CC(=O)NCc5ccc(Cl)cc5)c(=O)n4ccn3n2)cc1`, the Inhibition is listed as -24.2%.

For `CC(C)c1nnc2c(SCC(=O)Nc3ccccc3C(F)(F)F)nc3ccccc3n12`, the Inhibition is -15.63%.

With `CCCCOc1ccc(-c2cc3c4nnc(SCC(=O)Nc5ccc(F)cc5)n4ccn3n2)cc1`, the Inhibition is recorded as -16.65%.

`CCCCOc1ccc(-c2cc3c4nnc(SCC(=O)NCc5ccc(OC)cc5)n4ccn3n2)cc1`: the Inhibition was -16.44%.

Regarding `COc1cccc(Oc2nccn3c(=O)n(CC(=O)NCc4ccc(SC)cc4)nc23)c1`, the Inhibition is -5.89%.

As to `CCCCOc1ccc(-c2cc3c4nnc(SCC(=O)Nc5ccc(C)c(F)c5)n4ccn3n2)cc1`, the Inhibition is given as -15.89%.

For the molecule `Cc1ccc(Oc2nccn3c(=O)n(CC(=O)Nc4cccc(Br)c4)nc23)cc1`, the Inhibition is -18.68%.

Take `COC(=O)c1ccc(NC(=O)Cn2nc3nc(N4CCCCCC4)ccn3c2=O)cc1`: the Inhibition is on record as -8.37%.

`Cc1cc(C)cc(Oc2nccn3c(=O)n(CC(=O)Nc4cccc(Cl)c4)nc23)c1`: the Inhibition was -3.38%.

In the case of `COc1ccc(NC(=O)Cn2nc3c(Oc4cccc(OC)c4)nccn3c2=O)cc1`, the Inhibition was -7.1%.

As to `CCOc1ccc(-n2ccn3c(SCC(=O)Nc4ccc(Cl)cc4)nnc3c2=O)cc1`, the Inhibition is on record as -6.67%.

As for `COc1ccc(-c2cc3c4nn(CC(=O)Nc5ccc(C)c(F)c5)c(=O)n4ccn3n2)cc1`, the Inhibition was -7.43%.

For `O=S(=O)(c1ccc2nncn2c1)N(Cc1cccc(Cl)c1)c1ccccc1`, the Inhibition is listed as -11.03%.

`CCOC(=O)c1ccccc1NC(=O)Cn1c(=O)c2nnc(C(C)C)n2c2ccccc21`: the Inhibition is listed as -21.33%.

As for `CCc1nnc2c(S(=O)(=O)N(Cc3cccc(OC)c3)c3ccccc3)cccn12`, the Inhibition was -9.71%.

For the molecule `Cc1ccc(C)c(CN(c2cccc(Cl)c2)S(=O)(=O)c2cccn3c(C)nnc23)c1`, the Inhibition is given as -8.33%.

As to `CCOc1ccc(-n2ccn3c(SCC#N)nnc3c2=O)cc1`, the Inhibition was -3.42%.

In the case of `CC(C)c1ccc(NC(=O)Cn2nc3c(Sc4ccccc4)nccn3c2=O)cc1`, the Inhibition is on record as -7.48%.

As for `CCCc1nnc2c(=O)n(CC(=O)Nc3ccc(Br)cc3F)c3ccccc3n12`, the Inhibition was -24.08%.

Consider `COc1ccccc1N1CCN(C(=O)CSc2nc3ccccc3n3cnnc23)CC1`, for which the Inhibition is listed as -5.08%.

With `COc1ccc(-c2cc3c4nnc(SCC(=O)NCc5ccccc5Cl)n4ccn3n2)cc1`, the Inhibition is given as -22.52%.

For `CCOC(=O)c1ccc(NC(=O)Cn2nc3ccc(C(=O)Nc4cccc(C)c4)cn3c2=O)cc1`, the Inhibition is -36.79%.

For the molecule `Cc1ccc(NC(=O)Cn2nc3ccc(SC(C)(C)C)nn3c2=O)cc1Cl`, the Inhibition was -28.11%.

Regarding `Cc1c(Cl)cccc1-n1ccn2c(=O)n(Cc3ccc(Cl)cc3)nc2c1=O`, the Inhibition is -15.09%.

For `Cc1cc2nn(CC(=O)Nc3ccc4c(c3)OCCO4)c(=O)n2c(Nc2ccccc2C)n1`, the Inhibition was -3.99%.

Turning to `Cc1cc(C)cc(Oc2nc3ccccc3n3c(=O)n(CC(=O)Nc4ccc5c(c4)OCO5)nc23)c1`, the Inhibition is listed as -19.74%.

Take `CCc1nnc2c(S(=O)(=O)N(Cc3cc(F)cc(F)c3)c3cccc(F)c3)cccn12`: the Inhibition is -5.16%.

As for `CCOC(=O)C1CCCN(C(=O)Cn2nc3n(CC(C)C)c(=O)c4sccc4n3c2=O)C1` (centres undefined), the Inhibition is given as -14.07%.

For `Cc1ccc(NC(=O)Cn2nc3c(Oc4ccccc4)nccn3c2=O)c(Br)c1`, the Inhibition is -6.15%.
